Measurements as given in the supplement of paper PMC8728848.
About 410 targets per protein were measured; listed, in parts, are those with the strongest signals and a random draw of the rest.

What was measured:
Assay in all cases: glycan array binding signal (z-score within array); higher = stronger binding
Details in all cases: glycan notation: IUPAC condensed, linker removed
[1] = target: Fuc(a1-2)Gal(b1-3)GalNAc(b1-4)[Neu5Ac(a2-3)]Gal(b1-4)Glc
Procedure, shortened: (§1)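 Glycan array data came from 3228 arrays in the Consortium for Functional Glycomics database, and only arrays with an available protein sequence were kept. Glycan names were put into IUPAC-condensed notation, and columns mapping to the same glycan were averaged. The binding signal is a within-array Z-score, averaged across arrays of one protein sequence run at different concentrations or buffers and across linkers. A negative Z-score can be read as non-binding.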

[2] = target: Fuc(a1-2)Gal(b1-3)GlcNAc(b1-3)[Neu5Ac(a2-6)Gal(b1-4)GlcNAc(b1-6)]Gal(b1-4)Glc
Procedure, shortened: as §1

[3] = target: Fuc(a1-2)Gal(b1-4)GlcNAc(b1-3)Gal(b1-4)GlcNAc(b1-2)Man(a1-3)[Fuc(a1-2)Gal(b1-4)GlcNAc(b1-3)Gal(b1-4)GlcNAc(b1-2)Man(a1-6)]Man(b1-4)GlcNAc(b1-4)GlcNAc
Procedure, shortened: as §1

[4] = target: Fuc(a1-2)Gal(b1-4)[Fuc(a1-3)]GlcNAc(b1-3)Gal(b1-4)[Fuc(a1-3)]GlcNAc
Procedure, shortened: as §1

[5] = target: Fuc(a1-2)Gal3S(b1-4)GlcNAc
Procedure, shortened: as §1

[6] = target: Fuc(a1-2)[Gal(a1-3)]Gal(b1-4)GlcNAc(b1-3)[Fuc(a1-2)[Gal(a1-3)]Gal(b1-4)GlcNAc(b1-6)]GalNAc
Procedure, shortened: as §1

[7] = target: Fuc(a1-2)[GalNAc(a1-3)]Gal(b1-3)GalNAc(a1-3)[Fuc(a1-2)]Gal(b1-4)GlcNAc
Procedure, shortened: as §1

[8] = target: Fuc(a1-2)[GalNAc(a1-3)]Gal(b1-3)GlcNAc(b1-6)GalNAc
Procedure, shortened: as §1

[9] = target: Fuc(a1-3)[Gal(b1-4)]GlcNAc(b1-6)GalNAc
Procedure, shortened: as §1

[10] = target: Fuc(a1-3)[Gal3S(b1-4)]GlcNAc6S
Procedure, shortened: as §1

Fuc(a1-4)GlcNAc = target: Fuc(a1-4)GlcNAc
Procedure, shortened: as §1

[11] = target: Gal(a1-3)[Gal(a1-4)]Gal(b1-4)GlcNAc
Procedure, shortened: as §1

Gal(a1-4)Gal(b1-4)GlcNAc = target: Gal(a1-4)Gal(b1-4)GlcNAc
Procedure, shortened: as §1

Gal(b1-3)GlcNAc = target: Gal(b1-3)GlcNAc
Procedure, shortened: as §1

[12] = target: Gal(b1-3)GlcNAc(a1-3)Gal(b1-4)GlcNAc
Procedure, shortened: as §1

[13] = target: Gal(b1-3)GlcNAc(b1-2)Man(a1-3)[Gal(b1-3)GlcNAc(b1-2)Man(a1-6)]Man(b1-4)GlcNAc(b1-4)GlcNAc
Procedure, shortened: as §1

[14] = target: Gal(b1-3)GlcNAc(b1-3)Gal(b1-4)GlcNAc(b1-3)Gal(b1-4)GlcNAc(b1-2)[Gal(b1-3)GlcNAc(b1-3)Gal(b1-4)GlcNAc(b1-3)Gal(b1-4)GlcNAc(b1-6)]Man(a1-6)[Gal(b1-3)GlcNAc(b1-3)Gal(b1-4)GlcNAc(b1-3)Gal(b1-4)GlcNAc(b1-2)Man(a1-3)]Man(b1-4)GlcNAc(b1-4)[Fuc(a1-6)]GlcNAc
Procedure, shortened: as §1

[15] = target: Gal(b1-4)GlcNAc(b1-2)Man(a1-3)Man(b1-4)GlcNAc(b1-4)GlcNAc
Procedure, shortened: as §1

[16] = target: Gal(b1-4)GlcNAc(b1-2)Man(a1-6)[GlcNAc(b1-2)Man(a1-3)]Man(b1-4)GlcNAc(b1-4)GlcNAc
Procedure, shortened: as §1

[17] = target: Gal(b1-4)GlcNAc(b1-3)Gal(b1-4)GlcNAc(b1-2)Man(a1-3)[Gal(b1-4)GlcNAc(b1-3)Gal(b1-4)GlcNAc(b1-2)Man(a1-6)]Man(b1-4)GlcNAc(b1-4)[Fuc(a1-6)]GlcNAc
Procedure, shortened: as §1

[18] = target: Gal(b1-4)GlcNAc(b1-3)Gal(b1-4)GlcNAc(b1-3)Gal(b1-4)GlcNAc(b1-2)Man(a1-3)[Gal(b1-4)GlcNAc(b1-3)Gal(b1-4)GlcNAc(b1-3)Gal(b1-4)GlcNAc(b1-2)Man(a1-6)]Man(b1-4)GlcNAc(b1-4)GlcNAc
Procedure, shortened: as §1

[19] = target: Gal(b1-4)GlcNAc(b1-3)Gal(b1-4)GlcNAc(b1-3)Gal(b1-4)GlcNAc(b1-3)Gal(b1-4)GlcNAc(b1-2)Man(a1-3)[Gal(b1-4)GlcNAc(b1-3)Gal(b1-4)GlcNAc(b1-3)Gal(b1-4)GlcNAc(b1-3)Gal(b1-4)GlcNAc(b1-2)Man(a1-6)]Man(b1-4)GlcNAc(b1-4)GlcNAc
Procedure, shortened: as §1

[20] = target: Gal(b1-4)GlcNAc(b1-3)Gal(b1-4)GlcNAc(b1-3)Gal(b1-4)GlcNAc(b1-3)Gal(b1-4)GlcNAc(b1-2)[Gal(b1-4)GlcNAc(b1-3)Gal(b1-4)GlcNAc(b1-3)Gal(b1-4)GlcNAc(b1-3)Gal(b1-4)GlcNAc(b1-6)]Man(a1-6)[Gal(b1-4)GlcNAc(b1-3)Gal(b1-4)GlcNAc(b1-3)Gal(b1-4)GlcNAc(b1-3)Gal(b1-4)GlcNAc(b1-2)Man(a1-3)]Man(b1-4)GlcNAc(b1-4)[Fuc(a1-6)]GlcNAc
Procedure, shortened: as §1

[21] = target: Gal(b1-4)GlcNAc(b1-3)Gal(b1-4)GlcNAc(b1-3)Gal(b1-4)GlcNAc(b1-3)Gal(b1-4)GlcNAc(b1-3)Gal(b1-4)GlcNAc(b1-2)Man(a1-3)[Gal(b1-4)GlcNAc(b1-3)Gal(b1-4)GlcNAc(b1-3)Gal(b1-4)GlcNAc(b1-3)Gal(b1-4)GlcNAc(b1-3)Gal(b1-4)GlcNAc(b1-2)Man(a1-6)]Man(b1-4)GlcNAc(b1-4)GlcNAc
Procedure, shortened: as §1

[22] = target: Gal(b1-4)GlcNAc(b1-3)Gal(b1-4)GlcNAc(b1-3)Gal(b1-4)GlcNAc(b1-3)Gal(b1-4)GlcNAc(b1-3)Gal(b1-4)GlcNAc(b1-2)[Gal(b1-4)GlcNAc(b1-3)Gal(b1-4)GlcNAc(b1-3)Gal(b1-4)GlcNAc(b1-3)Gal(b1-4)GlcNAc(b1-3)Gal(b1-4)GlcNAc(b1-6)]Man(a1-6)[Gal(b1-4)GlcNAc(b1-3)Gal(b1-4)GlcNAc(b1-3)Gal(b1-4)GlcNAc(b1-3)Gal(b1-4)GlcNAc(b1-3)Gal(b1-4)GlcNAc(b1-2)Man(a1-3)]Man(b1-4)GlcNAc(b1-4)[Fuc(a1-6)]GlcNAc
Procedure, shortened: as §1

[23] = target: Gal(b1-4)GlcNAc(b1-6)GalNAc
Procedure, shortened: as §1

Gal3S(b1-3)GlcNAc = target: Gal3S(b1-3)GlcNAc
Procedure, shortened: as §1

[24] = target: Gal3S(b1-4)[Fuc(a1-3)]GlcNAc
Procedure, shortened: as §1

[25] = target: GalNAc3S(b1-4)[Fuc(a1-3)]GlcNAc
Procedure, shortened: as §1

[26] = target: GlcNAc(b1-3)Gal(b1-4)GlcNAc(b1-3)Gal(b1-4)GlcNAc(b1-3)Gal(b1-4)GlcNAc(b1-3)Gal(b1-4)GlcNAc(b1-2)Man(a1-3)[GlcNAc(b1-3)Gal(b1-4)GlcNAc(b1-3)Gal(b1-4)GlcNAc(b1-3)Gal(b1-4)GlcNAc(b1-3)Gal(b1-4)GlcNAc(b1-2)Man(a1-6)]Man(b1-4)GlcNAc(b1-4)[Fuc(a1-6)]GlcNAc
Procedure, shortened: as §1

[27] = target: GlcNAc(b1-3)[GlcNAc(b1-6)]Gal(b1-4)GlcNAc
Procedure, shortened: as §1

[28] = target: Man(a1-3)[Man(a1-6)]Man(b1-4)GlcNAc(b1-4)GlcNAc
Procedure, shortened: as §1

[29] = target: Man(a1-3)[Man(a1-6)]Man(b1-4)GlcNAc(b1-4)[Fuc(a1-6)]GlcNAc
Procedure, shortened: as §1

Man(a1-6)Man = target: Man(a1-6)Man
Procedure, shortened: as §1

[30] = target: Neu5Ac(a2-3)Gal(b1-3)[Neu5Ac(a2-6)]GalNAc
Procedure, shortened: as §1

[31] = target: Neu5Ac(a2-3)Gal(b1-4)GlcNAc
Procedure, shortened: as §1

[32] = target: Neu5Ac(a2-3)Gal(b1-4)GlcNAc(b1-3)Gal(b1-4)GlcNAc(b1-3)Gal(b1-4)GlcNAc(b1-2)Man(a1-3)[Neu5Ac(a2-3)Gal(b1-4)GlcNAc(b1-3)Gal(b1-4)GlcNAc(b1-3)Gal(b1-4)GlcNAc(b1-2)Man(a1-6)]GalNAc
Procedure, shortened: as §1

[33] = target: Neu5Ac(a2-3)Gal(b1-4)GlcNAc(b1-3)Gal(b1-4)GlcNAc(b1-6)[Gal(b1-3)]GalNAc
Procedure, shortened: as §1

[34] = target: Neu5Ac(a2-3)Gal(b1-4)GlcNAc(b1-6)GalNAc
Procedure, shortened: as §1

[35] = target: Neu5Ac(a2-3)GalNAc(b1-4)GlcNAc
Procedure, shortened: as §1

[36] = target: Neu5Ac(a2-8)Neu5Ac(a2-3)Gal(b1-3)GalNAc(b1-4)[Neu5Ac(a2-3)]Gal(b1-4)Glc
Procedure, shortened: as §1

[37] = target: Neu5Ac(a2-8)Neu5Gc(a2-3)Gal(b1-4)GlcNAc
Procedure, shortened: as §1

[38] = target: Neu5Gc(a2-3)Gal(b1-4)GlcNAc
Procedure, shortened: as §1

[39] = target: Neu5Gc(a2-3)Gal(b1-4)[Fuc(a1-3)]GlcNAc
Procedure, shortened: as §1

B1: PX14343A-bvu-539-29-539 (Bacteroides vulgatus) (protein)
chain: DSLTESSSNTFWQTPDDALMALASCYDALQSNQLYNSDQYSLGPLYMDCISDNGGHFNWSGWMEGYDMAMGIHTPSSSIIGSYWKDCYEVISRCNVLIANIDRVDMDASQKAIYQAEAKTIRALMYINLTMTYQDVPFLTAPLTIDEAECEKTDRAAIVAHVMTDLQDAAEVLPQNASSRGHITKGAALSLLGRVALYNEKWDDAIAAYKQVQGLGYSLDPSYAKLFTQSGETSPEIIFAVRYEGPGMSEGAAFNAHWNTPLEAMNGTIDLADAYYCKDGKPTTDTKIAELNGGGGLDVSKPNPAHFENRDPRLYSTLFVPGMLWNGKGGIDTSASNPYANVYGGAAASLSTVYVYKYFDPTDTSNSWDNGQDFYVVRYAEVLLSLAEAMVQKGGYVYSDVTALVNEVRQRADVNMPTVEEVEGTSLSKDELLEVIKHERRVELAFEGLRLFDLYRWKELDKAVANIENERTMYGLAYEARKFNGERDYVWPLPTAELDTNKKLVQHDLWK
- glycan array binding signal (z-score) [1]: -0.271
- glycan array binding signal (z-score) [2]: -0.213
- glycan array binding signal (z-score) [3]: 8.08
- glycan array binding signal (z-score) [4]: -0.083
- glycan array binding signal (z-score) [5]: -0.406
- glycan array binding signal (z-score) [6]: 7.49
- glycan array binding signal (z-score) [7]: 0.132
- glycan array binding signal (z-score) [8]: -0.292
- glycan array binding signal (z-score) [9]: -0.298
- glycan array binding signal (z-score) [10]: -0.338
- glycan array binding signal (z-score) (Fuc(a1-4)GlcNAc): -0.448
- glycan array binding signal (z-score) [11]: 6.76
- glycan array binding signal (z-score) (Gal(a1-4)Gal(b1-4)GlcNAc): -0.281
- glycan array binding signal (z-score) (Gal(b1-3)GlcNAc): -0.258
- glycan array binding signal (z-score) [12]: -0.396
- glycan array binding signal (z-score) [13]: 0.765
- glycan array binding signal (z-score) [14]: 4.27
- glycan array binding signal (z-score) [15]: 8.02
- glycan array binding signal (z-score) [16]: -0.116
- glycan array binding signal (z-score) [17]: 0.489
- glycan array binding signal (z-score) [18]: 1.35
- glycan array binding signal (z-score) [19]: 6.18
- glycan array binding signal (z-score) [20]: 3.38
- glycan array binding signal (z-score) [21]: 2.78
- glycan array binding signal (z-score) [22]: 9.28
- glycan array binding signal (z-score) [23]: -0.291
- glycan array binding signal (z-score) (Gal3S(b1-3)GlcNAc): -0.038
- glycan array binding signal (z-score) [24]: -0.121
- glycan array binding signal (z-score) [25]: -0.399
- glycan array binding signal (z-score) [26]: 0.355
- glycan array binding signal (z-score) [27]: -0.27
- glycan array binding signal (z-score) [28]: -0.432
- glycan array binding signal (z-score) [29]: -0.297
- glycan array binding signal (z-score) (Man(a1-6)Man): -0.184
- glycan array binding signal (z-score) [30]: 0.662
- glycan array binding signal (z-score) [31]: -0.373
- glycan array binding signal (z-score) [32]: 8.35
- glycan array binding signal (z-score) [33]: -0.244
- glycan array binding signal (z-score) [34]: 0.089
- glycan array binding signal (z-score) [35]: -0.142
- glycan array binding signal (z-score) [36]: -0.102
- glycan array binding signal (z-score) [37]: 4.74
- glycan array binding signal (z-score) [38]: -0.254
- glycan array binding signal (z-score) [39]: -0.404
